Here are results for eight compounds from PubChem BioAssay (NCATS).

The target of assay [1] is D(1A) dopamine receptor (Homo sapiens) (UniProt P21728). Put plainly: HTS Assay for Allosteric Agonists of the Human D1 Dopamine Receptor: Primary Screen for Agonists (AID 488981). Further: potency means the concentration at half of the fitted maximal effect. On activation: 0% is about no effect. The note with it: Inducible HEK293 T-REx D1 cells, calcium-flux fluorescence, 180 s kinetic; series mostly up to 41.8 µM. In short, it runs like this:
(§1)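 Calcium flux in an inducible, force-coupled HEK293 Trex D1 line (overnight at 30 C): agonist mode is the 180 s kinetic read after compound; potentiator mode is the following 180 s read after dopamine at EC20.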

Assay [2] has the same target. Put plainly: HTS Assay for Allosteric Agonists of the Human D1 Dopamine Receptor: Primary Screen for Potentiators (AID 488982). Further: 0% is about no effect. The note with it: HEK293 T-REx D1 inducible cells, calcium flux, kinetic fluorescence; series mostly up to 8.37 µM. Put shortly: as §1
In general terms: Calcium assays in cells follow changes in intracellular calcium, usually with a dye or a luminescent sensor.

Assay [3] shares this target. Put plainly: HTS Assay for Allosteric Agonists of the Human D1 Dopamine Receptor: Primary Screen for Antagonists (AID 488983).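 Further: calcium flux response to an EC80 dopamine challenge measured with no-wash dye; nearly all actives have a fitted effect of over 65% in size.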 Further: potency means the concentration at half of the fitted maximal effect. The note with it: D1 receptor cell assay, antagonist mode, qHTS titration; series mostly up to 41.8 µM. In short, it runs like this: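 Cells are induced with tetracycline and incubated overnight at 30 C, then loaded with calcium dye for 30 to 90 minutes at room temperature. Compound addition is followed by a 180 s read, then an EC80 dopamine addition and another 180 s read.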

Assay [4] can be described thus: Validation screen for small molecules that induce genotoxicity in human embryonic kidney (HEK293T) cells expressing luciferase-tagged ELG1 (AID 493106). Further: 0% is about no effect. Particulars: luminescence; series mostly up to 46.1 µM. Put shortly:
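Luminescence from an ELG1-luciferase fusion serves as the read-out, rising when genetic stress elevates ELG1 protein. HEK293T reporter cells (2,000 per well) received 23 nL compound, incubated 16 hr at 37 °C, then ONE-Glo for 30 min at room temperature.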

For assay [5], the target named is ATPase family AAA domain-containing protein 5 (Homo sapiens) (UniProt Q96QE3). The experiment in a line: Validation screen for small molecules that inhibit ELG1-dependent DNA repair in human embryonic kidney (HEK293T) cells expressing luciferase-tagged ELG1 (AID 493107).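 Further: cells co-treated with the DNA-damaging agent 5-fluorouridine alongside compound; on the % scale 0 is the no-effect control and ±100 the full control effect; inhibitors lower the ELG1-luciferase luminescence signal; nearly all actives have a fitted effect of over 70% in size.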 Particulars: HEK293T ELG1-luciferase level, luminescence, 5-fluorouridine co-treatment, 16 h; series mostly up to 46.1 µM. Put shortly: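 Luminescence from ONE-Glo, developed 30 min at room temperature, served as read-out of ELG1-luciferase levels. Beforehand, reporter HEK293T cells received 5-fluorouridine plus test compound for 16 hr at 37 °C.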

Assay [6] in a line: Nrf2 qHTS screen for inhibitors: Validation (AID 493153; active means well fitted inhibition curve with a large enough effect in the main read-out, with a control signal flat, not every such curve was filed as active; further: potency means the concentration at half of the fitted maximal effect). The note with it: A549 ARE-Fluc reporter, 18-24 h; Potency: luciferase luminescence; viability change: measured here: cytotoxicity max response; luciferase luminescence, at 46.1 µM (top of the series). In short, it runs like this: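 Luminescence from an ARE-firefly luciferase reporter in A549 cells gives Nrf2 inhibition; an earlier CellTiter-Fluor fluorescent read flags cytotoxicity. Cells in 5% FBS OPTI-MEM received compound dilution series for 18-24 h at 37°C.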
For orientation: In qHTS, concentration-response curves come from the screen itself.

Assay [7] can be described thus: qHTS for Inhibitors of Cell Surface uPA Generation: Validation Assay (AID 493164). Further: 0% is about no effect. Particulars: mouse cells, plasminogen activation; series mostly up to 38.3 µM. Put shortly: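 RAW 264.7 cells (4000/well) were plated overnight, then exposed for 18 h at 37 C, 5% CO2 to compounds in a 7-point 1:5 titration (2.45 nM–38.3 uM final). Intracellular ATP was read by ATP-Lite luminescence.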

Assay [8] deals with Peptidyl-prolyl cis-trans isomerase NIMA-interacting 1 (Homo sapiens) (UniProt Q13526). Put plainly: qHTS Validation Assay to Find Inhibitors of Pin1 (AID 504536; active means well fitted inhibition curve with a large enough effect in the polarisation, with a control signal flat, not every such curve was filed as active; the % refers to the polarisation;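 further: 0% = full Pin1 enzyme wells and -100% = no-enzyme wells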). The note with it: Pin1 fluorescence polarization peptide binding assay; series mostly up to 57.5 µM. Put shortly:
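Fluorescence polarization competition: compounds (titration) displace HiFluor-488-labeled Pin1-1b peptide from Pin1 (0.3 uM final) in pH 7.5 HEPES buffer with DTT, 10 min at room temperature; %Activity normalized to no-enzyme wells, curves fitted.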

Assay [9] has as its target Phosphoglycerate kinase, glycosomal (Trypanosoma brucei brucei) (UniProt P07378). Put plainly: qHTS Validation Assay to Find Inhibitors of Phosphoglycerate Kinase (AID 504547).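 Further: control wells lack PGK and mark full inhibition.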 The note with it: enzymatic PGK inhibition, coupled luminescence read-out; series mostly up to 57.5 µM. Put shortly:
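Inhibition of the enzyme is judged by a Kinase-Glo Plus luminescent signal following a one-hour incubation at room temperature. Because 1,3-BPG is unstable, it is made in situ by GAPDH at 100nM final; no-PGK wells define the baseline.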

Assay [10] deals with Ubiquitin carboxyl-terminal hydrolase 1 (Homo sapiens) (UniProt O94782). Put plainly: Inhibitors of USP1/UAF1: Pilot qHTS (AID 504865). Further: nearly all actives have a fitted effect of over 35% in size. Further: potency means the concentration at half of the fitted maximal effect. Particulars: purified USP1/UAF1, Ub-rhodamine cleavage fluorescence; series mostly up to 114 µM. In short, it runs like this: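 Deubiquitinase activity followed as kinetic rhodamine fluorescence release from 150 nM Ub-Rho. 1 nM USP1/UAF1 with compound, after 15 min room-temperature preincubation, in HEPES pH 7.8 buffer containing TCEP, EDTA, BSA and Tween-20.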

Assay [11] in a line: qHTS for Inhibitors of ATXN expression: Validation (AID 588378). Further: nearly all actives have a fitted effect of over 75% in size. Further: potency means the concentration at half of the fitted maximal effect. The note with it: cell-based ATXN2 expression reporter assay, luminescence; series mostly up to 57.1 µM. In short, it runs like this: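 Luciferase luminescence (Bright-Glo) from an ATXN2-FFLuc HEK293 line after 24 h compound exposure at 37 °C, preceded by a CellTiter-Fluor fluorescence viability read. Serial dilutions of a reference ATXN2 inhibitor and a luciferase inhibitor served as controls.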

Assay [12] concerns the target Thyrotropin receptor (Homo sapiens) (UniProt P16473). The experiment in a line: qHTS Assay for Antagonists of the Thyroid Stimulating Hormone Receptor (AID 488980). Further: 0% is about no effect. Particulars: TSHR-expressing cells, cAMP antagonist read-out; series mostly up to 57.5 µM. Put shortly: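 Inhibition of cAMP raised by EC80 TSH (4 nM final) was read by HTRF, with lysate cAMP competing against cAMP-d2 for cryptate antibody after 30 min at room temperature. The cells were transfected HEK293 held in phosphodiesterase inhibitor RO 20-1724 at 70 uM.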

Assay [13] concerns the target Thyrotropin-releasing hormone receptor (Homo sapiens) (UniProt P34981). Put plainly: qHTS for Small Molecule Agonists and Allosteric Enhancers of Human TRH Receptor: Validation Screen for Agonists (AID 493127;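 active means calcium activation more than 3 SD above the typical response in the agonist read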;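 further: intracellular calcium rise by fluo-8 fluorescence before TRH EC20 addition; 0% is about no effect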). The note with it: TRH receptor agonist cell assay; at 2 µM; stronger effect = higher value. Put shortly:
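Cells 2000/well, 10% FCS, 18 h 33.5C/5% CO2 → fluo-8 Ca dye, RT 30 min–1.5 h → FDSS baseline 10 × 1 s → compound added → 230 cycles (1 s/cycle) agonist mode. TRH controls.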

For assay [14], the target named is Galactokinase (Homo sapiens) (UniProt P51570). The experiment in a line: qHTS Validation Assay for Inhibitors of Human Galactokinase (GALK) (AID 493189). Further: 0% is about no effect. Particulars: purified human GALK enzyme activity, qHTS 7-point titration; series mostly up to 57.5 µM. Put shortly:
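Inhibition was measured as remaining ATP, detected by luciferase luminescence after a 1 h room-temperature reaction. Final conditions: 5 nM GALK, 100 uM galactose, 35 uM ATP, pH 8.0 HEPES buffer.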

Assay [15] can be described thus: Validation screen for small molecules that induce DNA re-replication in SW480 colon adenocarcinoma cells (AID 504364). Further: 0% is about no effect. The note with it: DNA re-replication phenotype (high-content imaging); series mostly up to 46.1 µM. In short, it runs like this: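 250 cells/well; compound pinned in; 48 hr, 37 C, 5% CO2; Hoechst added, 40 min; nuclear fluorescence imaged, 405 ex / 500-530 em; re-replication scored as increase in high-intensity nuclei.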

In assay [16] the target is phosphoglycerate mutase (Leishmania major) (UniProt Q4Q090). Put plainly: qHTS Validation Assay to Find Inhibitors of Phosphoglycerate Mutase (AID 504548). Further: on the % scale 0 is the no-effect control and ±100 the full control effect. Particulars: biochemical enzyme activity; Potency: inhibition qHTS; series mostly up to 57.5 µM. Put shortly:
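Luminescent end-point read-out via Kinase-GloPlus after a 10-minute development. Reaction: 1.25nM Leishmania major PGAM with substrate and compound, 45 minutes at room temperature in TEA buffer (pH 7.6) with MgCl2 and Tween-20.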

The nature of assay [17]: qHTS for Inhibitors of ATXN expression: Validation of Cytotoxic Assay (AID 588349). Further: potency means the concentration at half of the fitted maximal effect. The note with it: cytotoxicity counter-screen for ATXN expression inhibitors, cell viability; series mostly up to 57.1 µM. Put shortly:
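Read-out: ATP-based luminescence (CellTiter Glo) reflecting viability of HEK293 cells after 72 hr incubation at 37 degrees C with a concentration series of each compound.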

Records with an inconclusive call do not appear. The source made the active and inactive calls. Unless noted, the call rests on the fitted dose curve; in most records, active means well fitted curve in the direction sought with a large enough effect; inconclusive means small, poorly fitted or top-dose-only effect, or another doubt; inactive means no such curve, though single readings can be large; an effect the other way counts as inactive or inconclusive.

Chain of Thyrotropin receptor (Homo sapiens) (P16473 whole entry, looked up): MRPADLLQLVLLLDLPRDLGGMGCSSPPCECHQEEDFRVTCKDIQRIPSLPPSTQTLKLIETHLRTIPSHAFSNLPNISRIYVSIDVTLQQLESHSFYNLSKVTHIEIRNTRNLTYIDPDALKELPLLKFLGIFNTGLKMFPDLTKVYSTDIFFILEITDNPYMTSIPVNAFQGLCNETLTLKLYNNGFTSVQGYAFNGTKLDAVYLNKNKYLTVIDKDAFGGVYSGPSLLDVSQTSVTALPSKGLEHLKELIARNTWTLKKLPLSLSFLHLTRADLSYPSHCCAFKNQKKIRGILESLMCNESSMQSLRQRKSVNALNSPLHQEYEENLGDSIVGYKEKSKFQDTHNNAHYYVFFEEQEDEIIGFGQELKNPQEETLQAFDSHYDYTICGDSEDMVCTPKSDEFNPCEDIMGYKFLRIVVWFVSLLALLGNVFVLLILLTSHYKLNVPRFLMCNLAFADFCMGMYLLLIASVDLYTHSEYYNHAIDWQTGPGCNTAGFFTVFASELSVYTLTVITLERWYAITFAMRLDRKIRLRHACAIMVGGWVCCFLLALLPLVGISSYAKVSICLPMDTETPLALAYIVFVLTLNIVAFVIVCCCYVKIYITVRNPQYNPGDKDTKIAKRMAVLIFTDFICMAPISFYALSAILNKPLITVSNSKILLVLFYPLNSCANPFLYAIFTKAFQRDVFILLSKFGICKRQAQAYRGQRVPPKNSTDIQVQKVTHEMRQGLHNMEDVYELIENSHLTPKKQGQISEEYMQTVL
Chain of Ubiquitin carboxyl-terminal hydrolase 1 (Homo sapiens) (O94782 whole entry, looked up): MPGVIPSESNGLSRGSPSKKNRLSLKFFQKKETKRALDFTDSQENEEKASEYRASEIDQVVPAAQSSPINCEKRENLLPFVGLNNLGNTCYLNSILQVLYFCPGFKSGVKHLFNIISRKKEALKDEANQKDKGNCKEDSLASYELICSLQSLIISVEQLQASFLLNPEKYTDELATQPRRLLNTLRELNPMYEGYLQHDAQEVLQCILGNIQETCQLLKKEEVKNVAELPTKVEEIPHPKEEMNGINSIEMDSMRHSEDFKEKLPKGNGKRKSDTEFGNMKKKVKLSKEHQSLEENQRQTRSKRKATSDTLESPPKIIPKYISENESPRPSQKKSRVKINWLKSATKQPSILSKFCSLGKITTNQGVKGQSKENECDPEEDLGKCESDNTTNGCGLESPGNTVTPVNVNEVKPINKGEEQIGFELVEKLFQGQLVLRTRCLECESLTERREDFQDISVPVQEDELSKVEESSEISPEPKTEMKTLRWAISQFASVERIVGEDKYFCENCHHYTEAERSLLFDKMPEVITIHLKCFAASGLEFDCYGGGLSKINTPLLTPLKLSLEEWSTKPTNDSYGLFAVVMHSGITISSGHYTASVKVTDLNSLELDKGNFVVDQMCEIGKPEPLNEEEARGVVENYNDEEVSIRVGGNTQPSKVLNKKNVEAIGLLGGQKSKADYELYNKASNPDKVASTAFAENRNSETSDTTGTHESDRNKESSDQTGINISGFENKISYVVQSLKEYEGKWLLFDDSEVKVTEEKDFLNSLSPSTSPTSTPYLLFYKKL
Chain of Phosphoglycerate kinase, glycosomal (Trypanosoma brucei brucei) (P07378 whole entry, looked up): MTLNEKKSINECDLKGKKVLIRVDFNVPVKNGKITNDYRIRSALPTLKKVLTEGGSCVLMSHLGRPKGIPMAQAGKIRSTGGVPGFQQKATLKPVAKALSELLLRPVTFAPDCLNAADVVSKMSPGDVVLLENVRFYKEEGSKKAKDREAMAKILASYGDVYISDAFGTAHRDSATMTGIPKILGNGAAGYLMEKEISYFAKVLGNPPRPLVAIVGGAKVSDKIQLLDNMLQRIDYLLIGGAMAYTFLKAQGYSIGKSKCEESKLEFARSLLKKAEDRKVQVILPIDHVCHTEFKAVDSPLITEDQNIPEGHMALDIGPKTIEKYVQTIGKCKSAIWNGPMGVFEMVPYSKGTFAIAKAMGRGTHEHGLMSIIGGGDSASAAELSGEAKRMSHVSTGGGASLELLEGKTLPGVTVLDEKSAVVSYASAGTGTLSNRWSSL
Chain of Thyrotropin-releasing hormone receptor (Homo sapiens) (P34981 whole entry, looked up): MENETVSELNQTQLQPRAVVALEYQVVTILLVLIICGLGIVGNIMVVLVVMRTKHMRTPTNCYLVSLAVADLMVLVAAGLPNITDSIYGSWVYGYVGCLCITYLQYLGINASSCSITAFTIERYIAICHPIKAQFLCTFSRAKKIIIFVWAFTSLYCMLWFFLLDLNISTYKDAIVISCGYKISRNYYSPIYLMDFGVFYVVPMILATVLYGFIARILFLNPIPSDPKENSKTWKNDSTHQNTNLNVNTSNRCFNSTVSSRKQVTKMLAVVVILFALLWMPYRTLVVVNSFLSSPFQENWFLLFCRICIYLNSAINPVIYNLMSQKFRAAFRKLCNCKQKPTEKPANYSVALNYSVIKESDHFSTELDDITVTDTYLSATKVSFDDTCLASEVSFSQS
Chain of Galactokinase (Homo sapiens) (P51570 whole entry, looked up): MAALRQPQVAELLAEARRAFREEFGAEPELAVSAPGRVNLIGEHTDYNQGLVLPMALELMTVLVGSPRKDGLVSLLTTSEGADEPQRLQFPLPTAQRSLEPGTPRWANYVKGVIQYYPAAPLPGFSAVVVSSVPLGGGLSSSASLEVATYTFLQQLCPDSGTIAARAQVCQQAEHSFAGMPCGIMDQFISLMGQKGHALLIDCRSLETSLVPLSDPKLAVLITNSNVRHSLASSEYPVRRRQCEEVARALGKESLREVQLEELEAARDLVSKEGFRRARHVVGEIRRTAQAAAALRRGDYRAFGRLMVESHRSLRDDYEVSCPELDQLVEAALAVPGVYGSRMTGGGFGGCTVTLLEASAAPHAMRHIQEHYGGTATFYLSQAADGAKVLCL
Chain of Peptidyl-prolyl cis-trans isomerase NIMA-interacting 1 (Homo sapiens) (Q13526 whole entry, looked up): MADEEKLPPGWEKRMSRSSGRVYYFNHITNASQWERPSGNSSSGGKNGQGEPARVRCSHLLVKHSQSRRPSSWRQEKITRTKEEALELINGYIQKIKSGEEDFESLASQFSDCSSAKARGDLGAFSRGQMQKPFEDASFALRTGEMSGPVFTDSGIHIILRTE
Chain of phosphoglycerate mutase (Leishmania major) (Q4Q090 1-553): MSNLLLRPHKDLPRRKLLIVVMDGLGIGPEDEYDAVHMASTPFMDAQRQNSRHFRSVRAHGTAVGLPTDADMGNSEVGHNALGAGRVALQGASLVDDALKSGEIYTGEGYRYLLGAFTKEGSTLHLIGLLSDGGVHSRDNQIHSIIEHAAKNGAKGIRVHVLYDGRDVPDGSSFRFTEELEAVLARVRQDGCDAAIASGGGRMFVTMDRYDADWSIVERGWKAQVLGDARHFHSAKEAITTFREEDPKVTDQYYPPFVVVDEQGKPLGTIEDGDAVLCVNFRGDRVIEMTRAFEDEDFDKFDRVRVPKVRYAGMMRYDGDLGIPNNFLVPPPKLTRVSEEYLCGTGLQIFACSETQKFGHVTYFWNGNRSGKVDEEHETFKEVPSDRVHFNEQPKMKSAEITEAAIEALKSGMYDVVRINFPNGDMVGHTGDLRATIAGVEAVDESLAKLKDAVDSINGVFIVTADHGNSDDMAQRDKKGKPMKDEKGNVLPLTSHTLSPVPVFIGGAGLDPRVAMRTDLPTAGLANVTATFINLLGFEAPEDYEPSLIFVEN
Chain of D(1A) dopamine receptor (Homo sapiens) (P21728 whole entry, looked up): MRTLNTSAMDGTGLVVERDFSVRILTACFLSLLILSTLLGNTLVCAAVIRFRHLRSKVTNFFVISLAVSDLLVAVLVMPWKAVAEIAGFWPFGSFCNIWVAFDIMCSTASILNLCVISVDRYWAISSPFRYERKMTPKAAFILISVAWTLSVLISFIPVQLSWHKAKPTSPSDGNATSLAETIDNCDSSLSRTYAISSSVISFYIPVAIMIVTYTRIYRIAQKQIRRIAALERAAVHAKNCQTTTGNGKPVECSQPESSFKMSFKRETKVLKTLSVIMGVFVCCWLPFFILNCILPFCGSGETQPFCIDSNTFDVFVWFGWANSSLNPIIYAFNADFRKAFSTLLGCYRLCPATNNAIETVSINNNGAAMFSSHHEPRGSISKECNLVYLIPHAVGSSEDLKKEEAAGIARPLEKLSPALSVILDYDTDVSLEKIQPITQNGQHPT

On to `C=C1C[C@@]23CC[C@H]4[C@@](C)(CCC[C@@]4(C)C(=O)O)[C@@H]2CC[C@]1(O)C3`, for which the Potency result in assay [1], in [2], in assay [3], in assay [4], in assay [5] and in assay [6] was “inactive” throughout. The Potency result in assay [8], in assay [9], in assay [10] and in [11] was “inactive” each time. The viability change in [6] is -13.4%. Moreover, the outcome in assay [7] was inactive.

Consider `O=C1OC(=O)C2C3CCC(O3)C12` (stereo not given), for which the outcome in assay [12] was inactive. Moreover, the Potency result in assay [1], in assay [2], in assay [3], in assay [5], in assay [6] and in assay [14] was “inactive” in each case. Further, the Potency entry in assay [15], in [8], in assay [9], in assay [16], in assay [10] and in assay [11] was “inactive” in each case. Moreover, in assay [13], the activation was 0.938% (inactive). Moreover, in assay [6], the viability change is -3.78%.

Consider `O[Si](CCCN1CCCCC1)(c1ccc(F)cc1)C1CCCCC1` (stereo not given), for which the result in [12] and in assay [7] was inactive. Further, the Potency result in [2], in [3], in assay [4], in assay [6], in assay [14] and in assay [8] was “inactive” in each case. Besides, the Potency entry in assay [9], in [16] and in assay [10] was “inactive” throughout. The activation in assay [13] is 5.12% (inactive). Also, the viability change in [6] was -4.41%.

`OC1(c2ccc(Cl)cc2)CCN(Cc2c[nH]c3ccccc23)CC1`: the result in assay [12] and in assay [7] was inactive. The Potency result in [5], in [6], in assay [8], in [9], in assay [16] and in assay [10] was “inactive” in each case. For the same compound, the Potency result in [17] was “inactive”. For the same compound, the activation in assay [13] was 7.75% (inactive). In addition, the viability change in [6] is -2.32%.

In the case of `O=C(N[C@@H](Cc1ccccc1)C(=O)CCl)OCc1ccccc1`, the outcome in assay [12] and in assay [7] was inactive. In addition, the Potency entry in assay [1], in [2], in assay [4], in assay [14], in [15] and in [8] was “inactive” in each case. In addition, the activation in [13] was -3.75% (inactive). Also, the Potency is 14.6 µM (active) in [6], 28.2 µM (active) in [10], 3.55 µM (active) in [17] and 3.98 µM (active) in [11]. In [6], the viability change was -11.4%.

Take `N#CC(=C(\N)Sc1ccccc1N)/C(C#N)=C(/N)Sc1ccccc1N`: the outcome in [12] and in [7] was inactive. In addition, the Potency entry in assay [1], in assay [2], in assay [3], in assay [4], in assay [8] and in [9] was “inactive” in each case. Moreover, the Potency entry in [16], in assay [10] and in assay [17] was “inactive” in each case. In addition, the activation in [13] is 2.62% (inactive).

For `CN(C)S(=O)(=O)c1ccc2c(c1)/C(=C/c1cc3c([nH]1)CCCC3)C(=O)N2`, the outcome in [12] and in assay [7] was inactive. Besides, the Potency in assay [1] is 12.6 µM (active); in [10] it was 25.1 µM (active). Moreover, the Potency entry in [2], in [3], in [14], in assay [9], in assay [16] and in assay [17] was “inactive” throughout. Besides, in assay [11], the Potency entry was “inactive”. Moreover, in [13], the activation is 26.3% (inactive).

Consider `COc1cccc(OC)c1OCCNCC1CSc2ccccc2O1` (stereo not given), for which the outcome in [12] and in assay [7] was inactive. The Potency result in assay [2], in assay [4], in assay [6], in assay [8], in [9] and in assay [16] was “inactive” each time. Also, the Potency in [3] was 1.26 µM (active). Further, the activation in assay [13] is -3.81% (inactive). For the same compound, the viability change in [6] was -8.63%.
